# p53null 32C tox: qHTS Screen for Compounds that Selectively Target Cancer Cells with p53 Mutations: Cytotoxicity of p53 Null Cells at the Permissive Temperature | H1299-neo p53 null cells, ATP luminescence, 24 h, 32C | Potency, µM (doses to about 46.1 µM), hits mostly cytotoxic | hit rate 0.62% among 55,000; note: nearly all actives have a fitted effect of over 55% in size
#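 Cytotoxicity: H1299-neo (no p53), 32C, 24 h treatment. Concentrations up to 46 uM. Readout cellular ATP, luminescence. Normalization to DMSO basal and tamoxifen 100 uM maximal kill.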
# GPR32 ag: qHTS for Agonists of Human Resolvin D1 Receptor DRV1 | Probable G-protein coupled receptor 32 (Homo sapiens), O75388 | CHO-K1 GPR32 beta-arrestin PathHunter luminescence, 90 min; zero percent set by DMSO-only wells | activation, % at 76.9 µM | hit rate 2.5% among 48,000;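 active = activation of at least 60% and not above a set upper limit, about 1 call in 100 departs from these limits; inconclusive = activation of 40% to 60%, or above that upper limit; inactive = activation under 40%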
# Target sequence (O75388 whole entry, looked up): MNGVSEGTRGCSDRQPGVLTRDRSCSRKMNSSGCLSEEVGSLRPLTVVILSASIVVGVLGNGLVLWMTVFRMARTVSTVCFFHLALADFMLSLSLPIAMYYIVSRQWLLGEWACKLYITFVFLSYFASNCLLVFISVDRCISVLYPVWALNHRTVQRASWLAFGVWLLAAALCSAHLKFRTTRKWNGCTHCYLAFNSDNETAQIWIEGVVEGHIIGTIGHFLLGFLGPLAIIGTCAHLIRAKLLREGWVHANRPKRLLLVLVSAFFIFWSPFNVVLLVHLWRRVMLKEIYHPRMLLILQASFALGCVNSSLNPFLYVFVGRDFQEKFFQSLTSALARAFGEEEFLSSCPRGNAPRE
#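 Agonism was scored by beta-Gal fragment complementation (chemiluminescent read, 1 h detection at ambient temperature) reporting beta-arrestin binding to GPR32 in engineered CHO-K1 cells. Compound treatment lasted 90 min at 37 C, normalized to a DMSO basal control.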
# GALC G270D act: A Novel Cell-Based Assay to Identify Small Molecules for B -Galactocerebrosidase | P54803 | Potency, µM (titrated, usually from 57.5 µM), actives largely listed as activators | 145M-Twi-hGALC-G270D cells, HMU-beta-Gal fluorescence, 48 h | hit rate 0.1% among 45,000; note: nearly all actives have a fitted effect of over 65% in size
#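 qHTS, 1536-well; 145M-Twi-hGALC-G270D cells (WT line also made) in DMEM/F12 + 10% FBS; compound incubation on live cells; HMU-β-gal 0.1 mM final, pH 5.2, NaTC; carbonate stop; fluorescence increase = enhanced residual activity.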
# p53null 39C kill: qHTS Screen for Compounds that Selectively Target Cancer Cells with p53 Mutations: Cytotoxicity of p53 Null Cells at the Nonpermissive Temperature | H1299 p53-null (neo) cells, 39C, ATPlite viability, 24 h | AID 904, 2007 | hit rate 0.97% among 55,000 | Potency, µM (top dose mostly 46.1 µM), usual class: cytotoxic; note: nearly all actives have a fitted effect of over 50% in size
#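 Luminescent ATP signal reported cell survival after H1299 lines (neo, p53 null; or p53 A138V) received up to 46 uM compound and 24 hr incubation at 39C.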
# SKOV3 invasion: Primary qHTS assay for Inhibitors of ovarian cancer metastasis using an organotypic tumor microenvironment (TME) model; SKOV3ip1-GFP adhesion/invasion on 3D omental model, fluorescence; Potency, µM (doses to about 45.8 µM), usual class: inhibitors; hit rate 0.1% among 46,000; note: nearly all actives have a fitted effect of over 65% in size
#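 Adhesion/invasion was scored as fixed GFP-labeled SKOV3ip1 cell counts (488/509 nm), normalized to DMSO and tomatine controls. Cancer cells in serum-free medium, with four compound doses (0.36-46 umol/L), sat 2 hr at RT then 16 hr at 37 C on a 48 hr fibroblast/mesothelial/ECM culture.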
# NTMT1 inh: Primary qHTS for Inhibitors of N-terminal methyltransferase 1 (NTMT1): MTaseGlo Assay | N-terminal Xaa-Pro-Lys N-methyltransferase 1 (Homo sapiens), Q9BV86 | NTMT1 MTase-Glo SAH luminescence, purified enzyme | Potency, µM (top dose mostly 114 µM), hits mostly inhibitors | hit rate 2.5% among 59,000 | AID 1645870, 2021; note: nearly all actives have a fitted effect of over 65% in size
# Target sequence (Q9BV86 whole entry, looked up): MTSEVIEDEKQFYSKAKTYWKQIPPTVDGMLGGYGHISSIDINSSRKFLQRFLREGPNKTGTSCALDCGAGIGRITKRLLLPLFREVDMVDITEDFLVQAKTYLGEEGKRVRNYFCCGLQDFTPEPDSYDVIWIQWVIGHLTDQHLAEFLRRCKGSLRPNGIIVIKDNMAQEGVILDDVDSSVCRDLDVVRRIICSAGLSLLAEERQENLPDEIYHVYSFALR
# Hits are given with their value; - = inactive; ? = inconclusive; . = no result shown; ! = repeats disagree; [ ] = another dose, or the depositor's remark. The list is not random: actives were taken first. Their share in the collection is about 4%. Unless noted, calls come from the whole dose curve; as a rule, active = well fitted curve in the direction sought with a large enough effect; inconclusive = small, poorly fitted or top-dose-only effect, or another doubt; inactive = no such curve, though single readings can be large; an effect the other way counts as inactive or inconclusive.
SMILES,p53null 32C tox,GPR32 ag,GALC G270D act,p53null 39C kill,SKOV3 invasion,NTMT1 inh
CC(=O)c1cccc(NC(=O)Nc2nnc(-c3ccncc3)s2)c1,.,.,.,.,.,-
Cn1ccnc1CCOC(c1cc2nccc(C(=O)O)c2[nH]1)c1ccccc1Cl (stereo unspecified),.,.,.,.,.,-
CC(C)n1nc(-c2cc3cc(O)ccc3[nH]2)c2c(N)ncnc21,.,-,-,.,.,79µM!
COc1ccc(N2CCN(C(=O)Nc3cccc(C(F)(F)F)c3)CC2)cc1,-,-,-,-,-,?
CC(C)(C)c1ccc(OCC(=O)Nc2ccc(S(=O)(=O)Nc3ncccn3)cc2)cc1,-,79,-,-,-,-
CCOc1ccc(-c2cc(CCCC(=O)NCCc3cc(OC)c(OC)c(OC)c3)no2)cc1,?,72.4,-,-,-,-
Cc1ccc(NC(=O)CC(C)S(=O)(=O)c2ccc3c(c2)NC(=O)CO3)c(C)c1 (stereo unspecified),-,74,-,-,-,-
Cc1ccc(Cn2c(C)c(CNCc3ccc(OC(C)C)cc3)c(C(=O)O)c2C)cc1,-,86,-,-,-,?
CSc1ccc(CCNC(=O)c2cc3n(n2)CCCN(Cc2ccc(C)cc2)C3=O)cc1,-,-,-,-,-,-
COc1ccccc1NC(=O)CN1C(=O)CCSc2ccccc21,-,-,-,-,-,-
N#Cc1cccc(CSc2nc3ncc(Br)cc3[nH]2)c1,.,.,.,.,.,-
CCN1CCC(N(Cc2ccc(F)cc2)C(=O)Nc2cc(Cl)ccc2C(=O)OC)CC1,-,-,-,-,11.2µM,-
COc1ccc(NC(=O)c2cccc(NC(=O)C(C)C)c2)c([N+](=O)[O-])c1,-,.,.,.,.,.
Cc1ccc2nc(Cl)c3cc(C(=O)NCCCN(C)Cc4ccccc4)sc3c2c1,?,-,-,?,?,?
CCCCN(C)C(=O)CSc1c2c(nc3ccc(Cl)cc13)CCCC2,-,-,-,-,-,?
O=C(NCCc1nc2ccccc2n1Cc1ccc(Cl)cc1)c1ccccc1,-,80.5,-,-,-,-
CCOC(=O)c1ccc(-c2ccc(/C=C(\C#N)C(=O)Nc3cccc(C)c3)o2)cc1,-,-,-,-,-,-
O=C(/C(C=Nc1ccc(Br)cc1)=C(/O)c1ccco1)C(F)(F)F,5.01µM,.,.,?,.,.
COc1cc2nc(N3CCCCC3)nc(NC3CCN(Cc4ccccc4)CC3)c2cc1OC,.,.,.,.,.,45µM
COc1ccc(OCC(=O)Nc2cc(-c3ccccc3F)nn2-c2ccccc2)cc1,-,90.7,-,-,-,-
[2H]C([2H])([2H])C(OC(=O)[C@H](C)N[P@](=O)(OC[C@H]1O[C@@H](n2ccc(=O)[nH]c2=O)[C@](C)(F)[C@@H]1O)Oc1ccccc1)C([2H])([2H])[2H],.,.,.,.,.,-
O=C(Nc1cccc(C(F)(F)F)c1)c1cccc2cc(Oc3cc(CO)ncn3)ccc12,.,.,.,.,.,-
CCc1ccccc1S(=O)(=O)Cc1ccc(C(=O)NCCc2ccc(Cl)cc2)o1,-,65.7,-,-,-,-
CCOc1ccc(CCNC(=O)c2ccnn2Cc2cccc(C)c2)cc1OCC,.,.,.,.,.,-
FC(F)(F)c1cccc(Nc2nc3nonc3nc2Nc2ccc(Cl)cc2)c1,?,-,-,13µM,10µM,-
SMILES,p53null 32C tox,GPR32 ag,GALC G270D act,p53null 39C kill,SKOV3 invasion,NTMT1 inh
COc1ccc(-c2nnc(SCC(=O)Nc3cccc(C)c3)s2)cc1,?,-,-,-,-,-
COc1ccccc1Nc1nn2c(=O)c3ccc(C(=O)NCc4ccc(F)cc4)cc3nc2s1,-,-,-,3.98µM,-,?
C=C1C(=O)O[C@@H]2/C=C(\CO)CC/C=C(/C=O)C[C@H](O)[C@@H]12,.,.,.,.,.,-
O=C(Nc1cccc(S(=O)(=O)Nc2ccc(Cl)cc2)c1)c1cc2c(s1)CCCC2,-,.,.,2.8µM,.,.
CCn1c(CN2CCCCC2)nc2cc(NC(=O)c3ccc([N+](=O)[O-])cc3)ccc21,-,71,-,-,-,-
Cc1ccc(C)c(NC(=O)c2nc(S(=O)(=O)Cc3ccc(F)cc3)ncc2Cl)c1,-,-,-,?,11µM,-
CCCN(CCC)C(=O)CSc1c2c(nc3ccc(Cl)cc13)CCCC2,-,-,-,?,-,-
Cc1ccc(CCNC(=O)c2cc3ccccn3n2)cc1,-,111,.,-,-,.
COC1CCCC/C(C)=C/C2C=C(C)C(C)C3C(CC(C)C)NC(=O)C23C(=O)C1 (stereo unspecified),.,.,.,.,.,-
O=S(=O)(Nc1nccs1)c1ccc(NCc2cccc(O)c2)cc1,.,.,.,.,.,-
Cc1ccc(Cl)cc1NC(=O)C1CCN(c2nnc(C)c3c(C)n(-c4ccccc4)nc23)CC1,?,-,-,12.6µM,-,-
C=C1C(=O)OC2/C=C(\COC(C)=O)CC/C=C(\C=O)CC(OC(=O)C(C)CC)C12 (stereo unspecified),.,.,.,.,.,-
CCc1ccccc1Nc1ncnc2c1cnn2-c1ccc(Cl)cc1,-,73.1,-,-,-,?
Cc1noc(C)c1S(=O)(=O)Nc1ccc(C(=O)Nc2ccc(C(C)C)cc2)cc1,-,91.0,-,-,-,-
Cn1nccc1Nc1nccc(-c2ccn([C@H](CO)c3ccc(Cl)c(F)c3)c(=O)c2)n1,.,.,.,.,.,-
Cc1cc(N2CCN([C@@H]3CN[C@H](C(=O)N4CCSC4)C3)CC2)n(-c2ccccc2)n1,.,.,.,.,.,-
CCN1C(C(=O)c2ccccc2)=C(OC(=O)c2ccccc2OC)c2ccccc2S1(=O)=O,?,-,-,13µM,?,-
CCc1ccc(CNC(=O)C2CCCN(c3nnc(C)c4c(C)n(-c5ccccc5)nc34)C2)cc1 (stereo unspecified),-,-,-,15.8µM,?,?
CCOc1ccc(-c2cc(CCCC(=O)NCCc3ccc(OC)c(OC)c3)no2)cc1,-,-,-,-,-,?

# Screens deposited in PubChem BioAssay by National Center for Advancing Translational Sciences (NCATS).
